The values that follow come from PubChem BioAssay.

Structures are written as SMILES. Activity calls are given as the source filed them. Unless noted, how the calls were made is not given here.

Assay [1] can be described thus: compounds binding Alexa647 anti-His antibody – biochemical, small-molecule microarray, 635 nm fluorescence, artefact control for SMM control protein annotation, primary screen (AID 1128).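 Further: score merges feature fluorescence with signal-to-noise for each printed compound spot.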 The following applies: higher = more signal.
For assay [2], the system named is Human papillomavirus type 1a E7 protein (residues 1-88). Nature of the assay: HPV1a E7 small-molecule binders, primary screen, biochemical, small-molecule microarray, residues 1-88, 635 nm (AID 1129). The note with it: small-molecule microarray binding, fluorescence 635 nm; higher = more signal.
Assay [3] deals with Focal adhesion kinase 1 (Homo sapiens) (UniProt Q05397). As to the kind of experiment: PTK2 protein binding on printed compound slides – biochemical, small-molecule microarray, 635/667 nm fluorescence, BSA, DTT, primary screen (AID 1130).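 Further: composite of spot emission at 667 nm and signal to noise over triplicate slides.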 The note with it: 635 nm fluorescence, higher = more signal.
Focal adhesion kinase 1 (Homo sapiens), sequence (Q05397 whole entry, looked up): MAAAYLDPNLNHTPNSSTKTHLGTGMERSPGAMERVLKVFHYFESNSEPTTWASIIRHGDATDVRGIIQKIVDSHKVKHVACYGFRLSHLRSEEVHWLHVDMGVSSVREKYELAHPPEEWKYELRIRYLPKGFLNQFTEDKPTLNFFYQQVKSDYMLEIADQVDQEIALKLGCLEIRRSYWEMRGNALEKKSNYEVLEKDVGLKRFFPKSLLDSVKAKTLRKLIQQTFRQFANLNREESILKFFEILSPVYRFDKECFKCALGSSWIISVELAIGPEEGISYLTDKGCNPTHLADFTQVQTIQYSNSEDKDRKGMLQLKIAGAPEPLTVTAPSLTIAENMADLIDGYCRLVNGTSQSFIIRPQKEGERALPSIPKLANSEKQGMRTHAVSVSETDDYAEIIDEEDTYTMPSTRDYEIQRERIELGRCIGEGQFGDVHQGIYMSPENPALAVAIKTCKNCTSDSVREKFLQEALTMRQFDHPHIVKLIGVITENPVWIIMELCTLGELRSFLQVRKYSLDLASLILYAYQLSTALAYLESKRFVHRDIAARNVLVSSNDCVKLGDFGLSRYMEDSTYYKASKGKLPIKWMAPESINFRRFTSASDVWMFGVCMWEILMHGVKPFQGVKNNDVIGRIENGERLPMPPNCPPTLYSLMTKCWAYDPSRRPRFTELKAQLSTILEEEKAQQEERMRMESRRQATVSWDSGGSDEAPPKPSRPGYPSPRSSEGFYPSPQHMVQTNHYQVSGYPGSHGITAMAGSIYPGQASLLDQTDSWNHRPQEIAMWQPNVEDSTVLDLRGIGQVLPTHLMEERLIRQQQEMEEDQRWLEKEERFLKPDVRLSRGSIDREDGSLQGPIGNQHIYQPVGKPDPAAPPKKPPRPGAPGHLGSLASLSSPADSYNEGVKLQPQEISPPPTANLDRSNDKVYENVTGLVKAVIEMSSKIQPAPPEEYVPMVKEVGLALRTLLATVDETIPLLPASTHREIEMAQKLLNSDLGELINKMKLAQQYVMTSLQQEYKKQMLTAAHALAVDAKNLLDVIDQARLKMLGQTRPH
Assay [4] relates to Fibrinogen (Alexa647-labelled). Nature of the assay: Alexa647-fibrinogen binding to printed small molecules – biochemical, small-molecule microarray, 635/667 nm fluorescence, artefact control for SMM control-protein annotation, profiling panel (AID 1131).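 Further: z-score merges 667 nm fluorescence with per-spot signal-to-noise over triplicate slides.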 The following applies: fibrinogen-A647 binding fluorescence, higher = more signal.
For assay [5], the target named is Follistatin (Homo sapiens) (UniProt P19883). As to the kind of experiment: FST protein binding to printed compounds – biochemical, small-molecule microarray, 635/667 nm fluorescence, primary screen (AID 1132). The note with it: 635 nm fluorescence, higher = more signal.
Follistatin (Homo sapiens), sequence (P19883 whole entry, looked up): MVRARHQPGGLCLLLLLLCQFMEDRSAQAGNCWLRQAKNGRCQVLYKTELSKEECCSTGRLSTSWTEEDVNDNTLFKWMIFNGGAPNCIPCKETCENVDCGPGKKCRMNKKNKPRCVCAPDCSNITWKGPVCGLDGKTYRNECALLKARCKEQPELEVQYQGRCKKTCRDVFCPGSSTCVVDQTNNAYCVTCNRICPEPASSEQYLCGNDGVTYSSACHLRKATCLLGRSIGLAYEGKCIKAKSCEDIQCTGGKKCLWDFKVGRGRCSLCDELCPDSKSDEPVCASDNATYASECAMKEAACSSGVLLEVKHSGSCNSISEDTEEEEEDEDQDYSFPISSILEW
Assay [6] addresses Fibroblast growth factor 2 (Homo sapiens) (UniProt P09038). Nature of the assay: basic fibroblast growth factor binding to printed compounds – biochemical, small-molecule microarray, 635/667 nm fluorescence, primary screen (AID 1133). The following applies: FGF2, fluorescence 635/667, higher = more signal.
Assay [7] can be described thus: JC-1 mitochondrial potential readout, lung cancer cells – cell-based, A549, JC-1 fluorescence, basal, 24 h, 100 nL, profiling panel (AID 1138).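 Further: A549 lung adenocarcinoma cells under basal conditions with no added stimulus; test concentration not given here.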 The following applies: higher = more signal.
The test system of a further assay is Lefty1. Nature of the assay: Lefty1 protein binding to printed compounds – biochemical, small-molecule microarray, 635/667 nm fluorescence, primary screen (AID 1139). The note with it: fluorescence 635/667, higher = more signal.
Assay [8] deals with wheat germ agglutinin (Triticum aestivum), Alexa647-labelled. Nature of the assay: Alexa647-WGA lectin binding to printed small molecules – biochemical, small-molecule microarray, 635/667 nm fluorescence, artefact control for SMM control-protein annotation, profiling panel (AID 1140).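 Further: score merges 667 nm feature emission with signal to noise over triplicate slides.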 The note with it: WGA-A647 binding, 635 nm fluorescence, higher = more signal.
Assay [9] has as its target Luciferin 4-monooxygenase (Photinus pyralis) (UniProt P08659). Nature of the assay: inhibition of purified Photinus pyralis luciferase – biochemical, luminescence, purified enzyme, 2006 set, primary screen (AID 1141).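 Further: cell-free assay with purified firefly luciferase at 100 ng per well in PBS; test concentration not given here.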 The following applies: purified firefly luciferase, SteadyGlo luminescence, 30 min; higher = more signal, called active from +8 up or from −8 down.
The test system of assay [10] is Wnt5a (protein binding on small-molecule microarray). As to the kind of experiment: small molecules binding Wnt5a protein – biophysical, small-molecule microarray, 635/667 nm fluorescence, primary screen (AID 1142).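 Further: fluorescence read at 667 nm with signal to noise per printed feature.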 The note with it: 635 nm fluorescence, higher = more signal.
Assay [11] is described as follows: ATP-based viability of Huh7 replicon cells – cell-based, CellTiter-Glo luminescence, basal, 48 h, cytotoxicity control for HCV replication inhibitor project, primary screen (AID 1143).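 Further: Huh7 hepatoma cells carrying a hepatitis C replication reporter with no stimulus; test concentration not given here.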 The following applies: higher = more signal, called active from +8 up or from −8 down. In general terms: In antiviral work, replicon cells carry a viral genome segment that copies itself.

Assay [12] is described as follows: Pseudomonas biofilm growth suppression – PAO1 strain, BacTiter-Glo luminescence, LB-PBS, primary screen (AID 1144). The note with it: P. aeruginosa PAO1 biofilm, 12 h, higher = more signal.
Assay [13] can be described thus: basal CRE-LacZ reporter activity in PC12 – cell-based, unstimulated, primary screen (AID 1145). The following applies: no forskolin, luminescence, 4.5 h, higher = more signal, called active from +8 up or from −8 down.
Assay [14] is described as follows: forskolin-driven CRE-LacZ activity in PC12 – cell-based, CRE-LacZ reporter, forskolin-stimulated, primary screen (AID 1146).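 Further: PC12 cells with 6xCRE LacZ reporter stimulated by forskolin 10 µM; beta-galactosidase reporter signal reflecting CREB driven transcription.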 The following applies: luminescence, 4.5 h, higher = more signal, called active from +8 up or from −8 down.
Assay [15] concerns the target Streptavidin (Streptomyces avidinii) (UniProt P22629). As to the kind of experiment: compounds binding control protein streptavidin – biophysical, small-molecule microarray, 635/667 nm fluorescence, artefact control for SMM compound annotation, primary screen (AID 1147).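 Further: signal reflects streptavidin binding to arrayed compounds as a control protein.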 The following applies: higher = more signal.
Assay [16] in a line: probe aInhba binding on compound microarray – biochemical, small-molecule microarray, 635/667 nm fluorescence, primary screen (AID 1148).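 Further: score merges 667nm spot fluorescence with signal-to-noise for antibody binding to printed compounds.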 The note with it: higher = more signal.
Assay [17] deals with Torsin-1A (Homo sapiens) (UniProt O14656). As to the kind of experiment: TOR1A wild-type binding on microarray – cell lysate, small-molecule microarray, lysate, 635/667 nm, primary screen (AID 1149). The following applies: COS7 hTOR1A-WT lysate, 635 nm fluorescence, higher = more signal.
Torsin-1A (Homo sapiens), sequence (O14656 whole entry, looked up): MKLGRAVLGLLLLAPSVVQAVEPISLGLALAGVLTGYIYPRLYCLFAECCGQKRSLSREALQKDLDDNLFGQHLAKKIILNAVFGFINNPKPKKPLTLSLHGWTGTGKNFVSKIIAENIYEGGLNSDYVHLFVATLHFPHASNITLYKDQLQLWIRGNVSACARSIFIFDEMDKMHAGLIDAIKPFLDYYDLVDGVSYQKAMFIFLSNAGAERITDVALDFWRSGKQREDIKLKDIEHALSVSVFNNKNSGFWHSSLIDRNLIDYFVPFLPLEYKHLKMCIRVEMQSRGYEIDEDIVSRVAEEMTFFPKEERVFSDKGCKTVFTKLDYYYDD
Assay [18] shares this target. Nature of the assay: torsin A mutant lysate binding on microarrays – cell lysate, small-molecule microarray, COS7 lysate, 635/667 nm fluorescence, primary screen (AID 1150).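 Further: score pools 667 nm emission and signal to noise measuring lysate protein binding.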 The note with it: COS7 hTOR1A mutant lysate, 635 nm fluorescence, higher = more signal.
Assay [19] deals with Sonic hedgehog protein (Shh). As to the kind of experiment: Sonic hedgehog microarray binding compounds – biochemical, small-molecule microarray, 635/667 nm fluorescence, primary screen (AID 1151).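 Further: Shh protein binding to compounds spotted on small-molecule microarray slides; score combines spot fluorescence intensity with signal-to-noise across triplicate slides.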 The note with it: 635 nm fluorescence, higher = more signal.

Luciferin 4-monooxygenase (Photinus pyralis), sequence (P08659 whole entry, looked up): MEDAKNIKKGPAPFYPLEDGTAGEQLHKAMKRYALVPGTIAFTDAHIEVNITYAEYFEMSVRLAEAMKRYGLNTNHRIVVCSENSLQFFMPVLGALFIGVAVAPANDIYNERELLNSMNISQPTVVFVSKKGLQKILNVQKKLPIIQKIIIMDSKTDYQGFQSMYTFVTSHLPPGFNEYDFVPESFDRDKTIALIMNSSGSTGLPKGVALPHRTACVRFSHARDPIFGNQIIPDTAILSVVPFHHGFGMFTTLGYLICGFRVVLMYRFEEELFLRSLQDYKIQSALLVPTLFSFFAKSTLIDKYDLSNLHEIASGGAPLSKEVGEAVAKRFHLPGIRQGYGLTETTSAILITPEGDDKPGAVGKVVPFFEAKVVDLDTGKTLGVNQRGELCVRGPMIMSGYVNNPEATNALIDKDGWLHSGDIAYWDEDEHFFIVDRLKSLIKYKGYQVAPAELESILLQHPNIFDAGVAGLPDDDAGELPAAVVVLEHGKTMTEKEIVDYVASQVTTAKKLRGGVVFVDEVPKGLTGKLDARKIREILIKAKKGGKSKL
Fibroblast growth factor 2 (Homo sapiens), sequence (P09038 whole entry, looked up): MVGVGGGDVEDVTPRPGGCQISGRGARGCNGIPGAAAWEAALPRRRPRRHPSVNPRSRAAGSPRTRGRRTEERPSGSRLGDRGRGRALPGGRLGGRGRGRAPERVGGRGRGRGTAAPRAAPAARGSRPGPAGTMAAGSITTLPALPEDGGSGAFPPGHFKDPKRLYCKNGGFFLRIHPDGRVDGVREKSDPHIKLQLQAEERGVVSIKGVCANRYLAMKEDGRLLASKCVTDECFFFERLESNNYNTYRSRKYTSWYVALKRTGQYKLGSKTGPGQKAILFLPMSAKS
Streptavidin (Streptomyces avidinii), sequence (P22629 whole entry, looked up): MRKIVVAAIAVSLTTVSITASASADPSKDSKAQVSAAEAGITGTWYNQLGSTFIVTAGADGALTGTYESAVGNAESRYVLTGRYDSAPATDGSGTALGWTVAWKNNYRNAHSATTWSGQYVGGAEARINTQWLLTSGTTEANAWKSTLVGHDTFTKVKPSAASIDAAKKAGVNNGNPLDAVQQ

As for `COCC(=C=CC[C@H](O)c1ccc(OCCO)cc1)C[C@H](O)c1cc(Cl)cc(Cl)c1O`, the composite z-score is 0.773 in [1]; 0.907 in assay [2]; -0.427 in assay [3]; 0.799 in assay [4]; 1.38 in [5]; 1.4 in [6]. Also, the composite z-score in the assay with Lefty1 was 1.47; in assay [8], 0.0552; in assay [10], 0.635; in [15], 0.169; in [16] it was 0.0849; with Torsin-1A (Homo sapiens) [17], 1.06. Further, the composite z-score with Torsin-1A (Homo sapiens) [18] was found to be 0.3; in assay [19] it was 2.26. Moreover, the z-score in assay [7] is 0.268; in assay [9], -0.846 (inactive); in assay [11] it was -7.94 (inactive); in [12], -0.984 (inactive); in assay [13] it was 11.1 (active); in [14], 0.96 (inactive).
On to `C=CCC(OC(C)=O)[C@@H]1[C@@H](N(Cc2ccc(-c3ccccc3)cc2)C(=O)Cc2ccc(F)cc2)c2cc(OCCCO)ccc2N1C(=O)c1ccc2ccccc2n1` (stereo not given in full), for which the composite z-score in assay [1] was -0.26; in assay [2], -0.0475; in assay [3] it was -0.312; in [4] it was 0.165; in [5] it was 0.177; in assay [6], 0.253. Moreover, the composite z-score is -0.192 in the assay on Lefty1; 0.216 in assay [8]; -0.212 in assay [10]; 0.171 in assay [15]; 0.151 in assay [16]; 0.226 with Torsin-1A (Homo sapiens) [17]. Further, the composite z-score with Torsin-1A (Homo sapiens) [18] was 0.0886; in assay [19] it was 0.321. Besides, the z-score in [7] was 1.94; in assay [9], -1.26 (inactive); in [11], 0.0753 (inactive); in assay [12], -0.201 (inactive); in assay [13], 2.31 (inactive); in [14], -0.116 (inactive).
Consider `CCOC(=O)C[C@H]1[C@H](OC(=O)c2ccc(-c3ccccc3)cc2)[C@@H](NC(=O)c2ccc(-c3ccccc3)cc2)c2cc(OCCCO)ccc2N1C(=O)Cc1ccc(OC)cc1`, for which the composite z-score in assay [1] is 0.296; in [2], 0.226; in assay [3] it was 0.315; in assay [4], 0.656; in assay [5] it was 0.13; in [6], -0.167. In addition, the composite z-score is -0.245 in the assay with Lefty1; -0.0591 in [8]; 0.0386 in assay [10]; 0.745 in assay [15]; 0.0301 in [16]; -0.205 with Torsin-1A (Homo sapiens) [17]. In addition, the composite z-score with Torsin-1A (Homo sapiens) [18] is 0.119; in [19], -0.195. The z-score in assay [7] was 0.322; in assay [9], 0.735 (inactive); in [11], -0.477 (inactive); in [12], -0.402 (inactive); in [13], -0.448 (inactive); in assay [14] it was -0.494 (inactive).
For the compound `O=C1O[C@H](c2ccccc2)[C@H](c2ccccc2)N2[C@H]1[C@@H](C(=O)Nc1nc3ccccc3s1)[C@]1(C(=O)Nc3ccccc31)[C@H]2c1ccc(O)cc1`, the composite z-score in [1] worked out at 0.156; in assay [2], 1.24; in [3], 0.19; in assay [4] it was 0.921; in assay [5] it was 1.32; in [6] it was 1.47. The composite z-score with Lefty1 was 1.08; in assay [8] it was 0.705; in assay [10], 0.0365; in assay [15], 1.2; in assay [16], -0.0736; with Torsin-1A (Homo sapiens) [17] it was -0.0245. The values for the composite z-score (in the assay with Torsin-1A (Homo sapiens) [18]; in [19]) were 0.414 and 1.51, respectively. Besides, the z-score in [7] is -2.12; in [9], -0.647 (inactive); in [11], -1.69 (inactive); in assay [12], -0.363 (inactive); in [13], 0.478 (inactive); in [14] it was 0.757 (inactive).
`O=c1oc(-c2ccccc2)nc2cc(Br)ccc12`: the composite z-score in [1] was 0.118; in assay [2], 0.71; in [3], 0.704; in assay [4] it was 0.481; in [5], 0.405; in [6], 0.671. In addition, the composite z-score was 0.585 in the assay with Lefty1; 0.466 in [8]; 0.147 in assay [10]; 0.0708 in [15]; -0.176 in assay [16]; 0.641 with Torsin-1A (Homo sapiens) [17]. For the same compound, the composite z-score in the assay with Torsin-1A (Homo sapiens) [18] came out at 0.508; in assay [19], 0.44. The z-score was 0.112 in assay [7]; -9.5 (active) in [9]; -0.746 (inactive) in assay [11]; 0.786 (inactive) in assay [12]; 0.416 (inactive) in assay [13]; 0.827 (inactive) in assay [14].
